Compound activity deposited in PubChem by National Center for Advancing Translational Sciences (NCATS).
Sampled rows, rich in hits. Any-hit rate of the full collection: about 11%.
HEK293 tox: HEK 293 cell cytotoxicity. HEK 293 viability, ATP luminescence (CellTiter-Glo), 48-72 h. Potency, µM (highest dose often 115 µM), usual class: inhibitors. hit rate 6.6% among 94,000. AID 1345083; note: nearly all actives have a fitted effect of over 60% in size
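Luminescence from cellular ATP, measured with CellTiter-Glo, indicates HEK 293 viability. Cells plated at 250 cells/well are treated with compound for 48 or 72 hr at 37 degree Celsius before reagent addition.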
FLuc inh: blocks purified firefly luciferase enzyme activity; P08659; purified P. pyralis luciferase, luminescence, biochemical; Potency, µM (series often up to 115 µM), most hits filed as inhibitors; hit rate 2.5% among 76,000; AID 1347043; note: nearly all actives have a fitted effect of over 65% in size
Target sequence (P08659 whole entry, looked up): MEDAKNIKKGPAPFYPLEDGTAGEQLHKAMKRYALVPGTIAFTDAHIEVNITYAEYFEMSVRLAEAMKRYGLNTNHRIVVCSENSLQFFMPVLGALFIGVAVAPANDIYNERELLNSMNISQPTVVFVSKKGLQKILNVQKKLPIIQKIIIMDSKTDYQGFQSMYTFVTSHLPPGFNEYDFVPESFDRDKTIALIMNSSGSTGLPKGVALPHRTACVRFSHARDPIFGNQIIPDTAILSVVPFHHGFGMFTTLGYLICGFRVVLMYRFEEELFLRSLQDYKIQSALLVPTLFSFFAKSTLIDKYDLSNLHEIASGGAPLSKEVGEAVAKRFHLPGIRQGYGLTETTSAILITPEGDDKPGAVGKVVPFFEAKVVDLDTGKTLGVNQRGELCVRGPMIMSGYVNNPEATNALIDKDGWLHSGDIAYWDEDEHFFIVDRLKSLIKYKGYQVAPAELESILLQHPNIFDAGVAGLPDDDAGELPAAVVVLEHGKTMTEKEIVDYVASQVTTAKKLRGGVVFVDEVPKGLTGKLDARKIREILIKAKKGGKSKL
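Biochemical qHTS: compound (6-point titration) added to 10uM D-luciferin plus 10uM ATP in Tris acetate pH 7.5 buffer with Mg, Tween-20 and BSA, then purified enzyme at 10nM; light output imaged.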
hNpr1 antagonist: antagonists of human natriuretic peptide receptor Npr1; HEK293 hNpr1 GloSensor cGMP, ANP-stimulated luminescence; Potency, µM (series often up to 46.3 µM), hits mostly inhibitors; hit rate 1.6% among 76,000; calls by dose curve; note: nearly all actives have a fitted effect of over 60% in size
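HEK293 cells stably expressing human Npr1 and cGMP GloSensor pGS-40F, loaded 2 h with 2% GloSensor reagent, given compound 30 min at room temperature. Luminescence read before and 20 min after 0.1 nM hNppA.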
3T3 cytotox: NIH 3T3 cell cytotoxicity; NIH 3T3 viability, CellTiter-Glo ATP luminescence, 48-72 h; hit rate 4.3% among 94,000; Potency, µM (top dose mostly 96.7 µM), usual class: inhibitors; note: nearly all actives have a fitted effect of over 55% in size
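Mouse fibroblast NIH 3T3 cells, 400 per well, received compound via pintool and were incubated for 48 or 72 hr prior to CellTiter-Glo ATP luminescence measurement.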
Of the large screens only hits and unclear results are named; the others gave an inactive call; ! = repeats disagree. Unless noted, calls come from the whole dose curve; as a rule, active = well fitted curve in the direction sought with a large enough effect; inconclusive = small, poorly fitted or top-dose-only effect, or another doubt; inactive = no such curve, though single readings can be large; an effect the other way counts as inactive or inconclusive.

CCc1ccc(CNC(=O)c2cc3c(N4CCCC4)nc(C)cn3n2)cc1	HEK293 tox inconclusive, 3T3 cytotox inconclusive
Cc1nc2cccnc2n1CC1CCCN(S(=O)(=O)Cc2ccccc2Cl)C1 (centres undefined)	HEK293 tox inconclusive, 3T3 cytotox inconclusive
CCCC1=Nc2cc(C(=O)NCCc3ccc(OC)c(OC)c3)ccc2Sc2ccc(C)cc21	HEK293 tox inconclusive, 3T3 cytotox inconclusive
O=C1c2cnc(-c3cccc(O)c3)nc2OCCN1Cc1ccc(F)cc1F	HEK293 tox inconclusive, 3T3 cytotox inconclusive
O=C(NCc1cccc(Cl)c1)C1CCN(c2nccc(Nc3ccccc3Cl)n2)CC1	HEK293 tox inconclusive (no result: FLuc inh, hNpr1 antagonist)
Cc1cccc(OCC(=O)Nc2ccc(-c3nnc4n3CCCC4)cc2)c1	3T3 cytotox inconclusive
C[C@]1(CO)[C@H]2Cc3sc(NC(=O)c4ccc(F)cc4)nc3[C@@H](CC(=O)Nc3ccccc3)[C@]2(C)CC[C@H]1O	FLuc inh inconclusive
COc1ccccc1-c1ccc(CN2CCC(NC(=O)c3cccc(Cl)c3)C2)cc1 (centres undefined)	HEK293 tox 20µM, 3T3 cytotox 22µM (no result: FLuc inh, hNpr1 antagonist)
O=C(NCc1cc2n(n1)CCNC2)c1cc2c(s1)CCCCC2	FLuc inh 31.6µM
O=C(C[C@@H]1CCNC[C@@H]1Cc1cc(CSc2ccccc2)on1)N1CCN(c2ccccc2)CC1	HEK293 tox inconclusive, 3T3 cytotox 25µM
CCOC(=O)c1ccccc1NC(=O)Cn1c(N2CCc3ccccc3C2)nc(C)cc1=O	none
Cn1ncc2c(C(=O)NCc3ccc(C(F)(F)F)cc3)cc(-c3ccc(F)cc3)nc21	HEK293 tox inconclusive, 3T3 cytotox 22.4µM (no result: FLuc inh, hNpr1 antagonist)
CCC(CC)N1CC[C@H](CO)[C@H](NC(=O)c2ccccc2)C1	none
C[C@H](O)C(=O)N1CCc2ccc(S(=O)(=O)NCCOc3ccccc3)cc2C1	HEK293 tox inconclusive
COc1ccc(-c2cc(C[C@@H]3C[C@H](NC(=O)c4ccccc4)C3(C)C)no2)cc1	HEK293 tox inconclusive, hNpr1 antagonist inconclusive, 3T3 cytotox inconclusive
Cc1cccc(-c2ccccc2C=O)c1	none (no result: FLuc inh, hNpr1 antagonist)
CCCNc1cc(N2CCC(CCC(=O)N3CCN(c4ccc(F)cc4)CC3)CC2)ncn1	HEK293 tox inconclusive, FLuc inh inconclusive, hNpr1 antagonist 11µM, 3T3 cytotox 20µM
COc1ccc(C(=O)N[C@H]2C[C@@H](Cc3cc(COc4ccccc4)on3)C2(C)C)cc1	HEK293 tox inconclusive, hNpr1 antagonist inconclusive, 3T3 cytotox 28.2µM
O=C(NC1CC1)c1nc(-c2cccc(C(F)(F)F)c2)c2ccccn12	HEK293 tox inconclusive, 3T3 cytotox inconclusive
COc1cc2c(cc1OC)C(CNS(=O)(=O)c1ccc(C)cc1)N(C(=O)NC(C)(C)C)CC2 (centres undefined)	HEK293 tox inconclusive
Cc1ccccc1-c1[nH]nc2ncc(-c3ccc(F)cc3)nc12	HEK293 tox 45µM, FLuc inh 22µM, 3T3 cytotox inconclusive
COC(=O)c1ccccc1S(=O)(=O)N1CCC(c2cc(-c3cccc(C)c3)n[nH]2)CC1	HEK293 tox 45µM, 3T3 cytotox 40µM
c1ccc(N2CCN(C3CCCN(Cc4cn[nH]c4C4CCCCC4)C3)CC2)cc1 (centres undefined)	HEK293 tox 89µM
COCCNC(=O)Cc1c[nH]c2ncc(-c3ccccc3C)cc12	HEK293 tox inconclusive, 3T3 cytotox inconclusive
O=C(NC1CCN(c2cc(-c3cccs3)[nH]n2)C1)c1cccc(Cl)c1 (centres undefined)	HEK293 tox 39.8µM, 3T3 cytotox inconclusive
CC(C)C1=NOC2(CCCN(CC3CCCCC3)C2)C1 (centres undefined)	none (no result: FLuc inh, hNpr1 antagonist)
CC(C)C[C@@H]1N[C@H](C(=O)NCc2ccccc2)Cc2c[nH]c3cccc1c23	HEK293 tox 35µM, 3T3 cytotox 32µM
Cc1sc2ccn(C)c(=O)c2c1C(=O)NCc1ccc(OC(C)C)cc1	HEK293 tox inconclusive
COCCNC(=O)[C@@H]1Cc2cn(Cc3nccn3C)c3cccc(c23)[C@H](CC(C)C)N1	HEK293 tox 40µM
FC(F)(F)c1ccc2c(c1)nc1n2[C@@H](CNCc2c[nH]c3ccccc23)COC1	HEK293 tox 89µM, 3T3 cytotox inconclusive
CCOC(=O)c1ccc(N2CCN(CCC3c4cccnc4C(=O)N3c3c(C)cccc3C)CC2)cc1 (centres undefined)	HEK293 tox 35.5µM, 3T3 cytotox inconclusive (no result: FLuc inh, hNpr1 antagonist)
CC1(c2ccccc2)N(Cc2ccc(O)cc2)C(=O)OC12CCN(Cc1c[nH]c3ccccc13)CC2 (centres undefined)	HEK293 tox inconclusive, hNpr1 antagonist inconclusive, 3T3 cytotox 10µM
O=C(NCc1cccc(Cl)c1)c1cnc2c(c1)N(C(=O)CCc1ccccc1)CCC2	HEK293 tox inconclusive, 3T3 cytotox 100µM
Cc1cccc(CC(=O)NC2CCN(c3cc(-c4cccs4)[nH]n3)C2)c1 (centres undefined)	HEK293 tox 35.5µM, 3T3 cytotox inconclusive
COc1cc(-c2ccc(-c3nc(CC(C)C)no3)cn2)cc(OC)c1OC	HEK293 tox inconclusive, 3T3 cytotox inconclusive
CN(C)CC1(O)CCC2(CCN(C(=O)Cn3c(=O)oc4ccccc43)CC2)CC1	none
COc1cccc(-c2ccc(CN3CCCC(NC(=O)Cc4ccc(F)cc4)C3)cc2)c1 (centres undefined)	HEK293 tox 32µM, 3T3 cytotox inconclusive (no result: FLuc inh, hNpr1 antagonist)
Cc1nc(CN2C(=O)OC3(CCN(C(=O)c4cccnc4)CC3)C2(C)c2ccccc2)cs1 (centres undefined)	3T3 cytotox 45µM
CC(=O)N1CC2(CCN(Cc3cccc(C(N)=O)c3)CC2)Cc2ccccc21	none (no result: FLuc inh, hNpr1 antagonist)
COc1ccccc1CC(=O)N1CCCc2ncc(C(=O)NCCC(C)C)cc21	HEK293 tox inconclusive, 3T3 cytotox inconclusive
O=C(c1cccnc1)N1CCCC2(CN[S+](=O)([O-])c3cccnc3N2)C1 (centres undefined)	none (no result: FLuc inh, hNpr1 antagonist)
CN(C)c1ccc2nnc(-c3cc(C(=O)Nc4cccc(Cl)c4)ccn3)n2n1	3T3 cytotox 7.9µM
O=C(NCc1ccccc1)c1cnc2n1CCN(CCCc1ccccc1)CC2	HEK293 tox inconclusive, 3T3 cytotox 25µM
COc1ccccc1CN1CCC2(CC1)OC(=O)N(Cc1ccccc1)C2(C)c1ccccc1 (centres undefined)	HEK293 tox 50µM, 3T3 cytotox inconclusive
COCCNC[C@@H]1C=C(C)[C@H](Cc2nnc(-c3ccc(OC)cc3)o2)C[C@H]1C(C)C	HEK293 tox 28µM, 3T3 cytotox 28µM
COc1ccccc1C(=O)N1CCC2(CC1)OC(=O)N(Cc1csc(C)n1)C2(C)c1ccccc1 (centres undefined)	3T3 cytotox inconclusive
CCCN(C)c1nccnc1OC1CCN(C(=O)CC(C)C)C1 (centres undefined)	HEK293 tox inconclusive, FLuc inh 18µM
COc1cccc(NC(=O)Cn2c(N3CCN(c4ccccc4)CC3)nc(C)cc2=O)c1	HEK293 tox inconclusive, 3T3 cytotox inconclusive
COc1ccccc1-c1ccc(CN2CCC(N[S+](=O)([O-])c3c(C)noc3C)C2)cc1 (centres undefined)	HEK293 tox 45µM, 3T3 cytotox inconclusive (no result: FLuc inh, hNpr1 antagonist)
Oc1cc(-c2csc3ccccc23)cc2c1OCCNC2	HEK293 tox 20µM, 3T3 cytotox inconclusive
